{"source": "ChEMBL document CHEMBL4513146", "about": "“CO-ADD screening of Karazin Kharkiv National University (Ukraine) compounds”", "key": {"Klebsiella pneumoniae": {"tested_on": "Klebsiella pneumoniae", "settings": "Concentration 32 ug.mL-1;; ASSAY_TEST Inhibition of Bacterial Growth; detection method Absorption (OD600); MEDIA CAMHB; plate type 384well; NBS; CORNING #3640; time 18 hr"}, "Candida albicans": {"tested_on": "Candida albicans", "settings": "Concentration 32 ug.mL-1; ASSAY_TEST Inhibition of Fungal Growth; detection method Absorption (OD530)"}, "Cryptococcus neoformans": {"tested_on": "Cryptococcus neoformans", "settings": "Concentration 32 ug.mL-1; ASSAY_TEST Inhibition of Fungal Growth; detection method Resazurin; Absorption (OD600-OD570); plate type 384well; NBS; CORNING #3640"}}, "note": "Potency and affinity values are given separately."}
{"smiles": "O=C(Cn1nc2c(Sc3ccccc3)nccn2c1=O)Nc1cc(F)ccc1F", "values": [{"measurement": "Inhibition", "setting": "Klebsiella pneumoniae", "result": -2.16, "unit": "%"}, {"measurement": "Inhibition", "setting": "Candida albicans", "result": 0.26, "unit": "%"}, {"measurement": "Inhibition", "setting": "Cryptococcus neoformans", "result": -12.37, "unit": "%"}]}
{"smiles": "CCCCOc1ccc(-c2cc3c4nnc(SCC(=O)Nc5c(C)cccc5C)n4ccn3n2)cc1", "values": [{"measurement": "Inhibition", "setting": "Klebsiella pneumoniae", "result": 2.94, "unit": "%"}, {"measurement": "Inhibition", "setting": "Candida albicans", "result": 28.25, "unit": "%"}, {"measurement": "Inhibition", "setting": "Cryptococcus neoformans", "result": -13.35, "unit": "%"}]}
{"smiles": "O=C(Cn1nc2c3sc(N4CCCC4)nc3ncn2c1=O)Nc1ccc(C(F)(F)F)cc1", "values": [{"measurement": "Inhibition", "setting": "Klebsiella pneumoniae", "result": 13.17, "unit": "%"}, {"measurement": "Inhibition", "setting": "Candida albicans", "result": 1.98, "unit": "%"}, {"measurement": "Inhibition", "setting": "Cryptococcus neoformans", "result": -9.31, "unit": "%"}]}
{"smiles": "COc1cccc(CN(c2ccc(C(C)C)cc2)S(=O)(=O)c2cccn3cnnc23)c1", "values": [{"measurement": "Inhibition", "setting": "Klebsiella pneumoniae", "result": 13.52, "unit": "%"}, {"measurement": "Inhibition", "setting": "Candida albicans", "result": 10.84, "unit": "%"}, {"measurement": "Inhibition", "setting": "Cryptococcus neoformans", "result": -11.09, "unit": "%"}]}
{"smiles": "COc1cccc(Sc2nc3ccccc3n3c(=O)n(CC(=O)Nc4cc(C)cc(C)c4)nc23)c1", "values": [{"measurement": "Inhibition", "setting": "Klebsiella pneumoniae", "result": 4.15, "unit": "%"}, {"measurement": "Inhibition", "setting": "Candida albicans", "result": 5.74, "unit": "%"}, {"measurement": "Inhibition", "setting": "Cryptococcus neoformans", "result": -11.67, "unit": "%"}]}
{"smiles": "O=c1c2nn(Cc3cccc(F)c3)c(=O)n2ccn1-c1ccccc1", "values": [{"measurement": "Inhibition", "setting": "Klebsiella pneumoniae", "result": 3.5, "unit": "%"}, {"measurement": "Inhibition", "setting": "Candida albicans", "result": 1.62, "unit": "%"}, {"measurement": "Inhibition", "setting": "Cryptococcus neoformans", "result": -10.61, "unit": "%"}]}
{"smiles": "O=S(=O)(c1ccc2nncn2c1)N(Cc1cc(F)cc(F)c1)c1ccc2c(c1)OCO2", "values": [{"measurement": "Inhibition", "setting": "Klebsiella pneumoniae", "result": 11.56, "unit": "%"}, {"measurement": "Inhibition", "setting": "Candida albicans", "result": 2.54, "unit": "%"}, {"measurement": "Inhibition", "setting": "Cryptococcus neoformans", "result": -7.84, "unit": "%"}]}
{"smiles": "Cc1ccc(-c2cc3c4nn(CC(=O)Nc5c(C)cccc5C)c(=O)n4ccn3n2)cc1", "values": [{"measurement": "Inhibition", "setting": "Klebsiella pneumoniae", "result": 9.73, "unit": "%"}, {"measurement": "Inhibition", "setting": "Candida albicans", "result": -0.52, "unit": "%"}, {"measurement": "Inhibition", "setting": "Cryptococcus neoformans", "result": -14.67, "unit": "%"}]}
{"smiles": "COc1cc(NC(=O)Cn2nc3c(SC4CCCCC4)nccn3c2=O)cc(OC)c1", "values": [{"measurement": "Inhibition", "setting": "Klebsiella pneumoniae", "result": 18.11, "unit": "%"}, {"measurement": "Inhibition", "setting": "Candida albicans", "result": 13.52, "unit": "%"}, {"measurement": "Inhibition", "setting": "Cryptococcus neoformans", "result": -27.94, "unit": "%"}]}
{"smiles": "COC(=O)c1ccccc1NC(=O)Cn1nc2c(Oc3cccc(OC)c3)nccn2c1=O", "values": [{"measurement": "Inhibition", "setting": "Klebsiella pneumoniae", "result": -16.2, "unit": "%"}, {"measurement": "Inhibition", "setting": "Candida albicans", "result": 1.71, "unit": "%"}, {"measurement": "Inhibition", "setting": "Cryptococcus neoformans", "result": -7.59, "unit": "%"}]}
